Compound activity: PubChem BioAssay, several laboratories
Mtb hypoxia rep – PubChem AID 1159583 | M. tuberculosis hypoxia-regulated fluorescent reporter, fluorescence | 0.1% of 300,000 active | fluorescence inhibition, % (no concentration beside the values); in the data active = fluorescence inhibition mostly above about 23%, no sharp cut-off; inactive = mostly below about 17%
BJeLR viability – MLPCN primary cell-based screen for lethality selective to Ras in HRASV12 cells | inhibition, % (concentration not given with the values) | BJeLR (HRASV12) viability, CellTiter-Glo ATP luminescence, 48 h | 0.17% of 300,000 active | AID 1554, 2009; in the data active = inhibition above about 50%
CCHFV vOTU inh – CCHFV vOTU protease inhibitors, primary screen, biochemical, Pep-AMC substrate, fluorescence; inhibition, % at 11.5 µM; 0.55% of 370,000 active; Crimean-Congo hemorrhagic fever virus L polyprotein viral ovarian tumor (vOTU) protease …; in the data active = inhibition above about 30%; also: 0% = vehicle wells with enzyme and 100% = no enzyme wells
RN4220 kill – growth inhibition of S. aureus RN4220, primary screen, OD600 | 16 h | inhibition, % (no concentration beside the values) | 0.33% of 330,000 active; in the data active = inhibition above about 85%;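 also: plate controls were untreated cells for no effect and reference antibiotic for full effect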
RecA intein inh – Mtb RecA intein splicing inhibitors, primary screen, biochemical, fluorescence, HTS; Protein RecA (Mycobacterium tuberculosis (strain ATCC 25618 / H37Rv)), P9WHJ3; cell-free RecA intein splicing; inhibition, % (test concentration not listed); 0.75% of 290,000 active; AID 2221, 2009; in the data active = inhibition above about 30%;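 also: 0% = vehicle wells and 100% = reference inhibitor control wells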
ugtP null kill – growth inhibition of ugtP-null S. aureus, primary screen, RN4220 ugtP deletion, OD600; 16 h; AID 1259309, 2017; growth inhibition, % (test concentration not listed); 0.54% of 330,000 active; in the data active = growth inhibition above about 68%;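 also: plate controls were untreated wells for no effect and antibiotic for full effect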
The depositor's hits bear a star; i = inactive; x = no result shown; ! = a repeat was not active. In the library only some 1.6% were active in any assay of this set; here they are far more common.

SMILES	Mtb hypoxia rep	BJeLR viability	CCHFV vOTU inh	RN4220 kill	RecA intein inh	ugtP null kill
O=C1c2ccccc2C(=O)c2c1ccc(O)c2O	x	x	8.6	x	x	x
CCCC(CN1CCCC1CN1C(N)=NCC1Cc1ccccc1)N1CC(C(C)CC)N(CCc2ccc(Cl)c(Cl)c2)C1=N (configuration not stated)	x	x	x	100.6*	x	100.4*
CC(=Cc1ccc(C(=O)O)cc1)c1ccc2c(c1)C(C)(C)CCC2(C)C	0.8	x	x	76.6	x	98.8*
Cc1ccc(C(C)C)c(OCc2nn(CC(=O)c3ccc(Cl)cc3)c3[n+]2CCCCC3)c1	x	-8.2	9.5	100.5*	8.2	99.4*
CCCCN1C(N)=NCC1Cc1ccc(O)cc1 (configuration not stated)	-7.6	x	x	-1.2	x	-1.6
COc1ccc(C(=O)N2CC3(CC(c4cccc(NC(=O)COc5ccc(Cl)cc5)c4)=NO3)CC2C(N)=O)cc1 (configuration not stated)	8.2	x	x	1.6	x	-21.5
CNC(=O)c1c2c(nc3ccc(Br)cc13)CCCC2	7.2	-4.2	-2.6	2.0	2.4	82.6*
O=[N+]([O-])c1cc(C(F)(F)F)ccc1NCCCCNS(=O)(=O)c1ccc(Cl)cc1	-2.2	-4.9	11.5	-10.3	-1.8	-25.9
O=S(=O)(CCSc1ccccn1)c1nc2ccccc2s1	-9.1	-13.5	-5.1	2.1	39.6*	3.8
Cc1cccc(NC2=C/C(=N/S(=O)(=O)c3cccs3)c3ccccc3C2=O)c1	x	x	27.1	x	x	x
Cn1nnnc1SCC1=C(C(=O)O)N2C(=O)[C@@H](NC(=O)[C@H](O)c3ccccc3)[C@H]2SC1	x	6.7	x	x	-2.2	x
CCN1CC2C3C(=O)N(C)C(=O)C3[C@](Cc3ccccc3)(C1=O)N2C(=O)c1ccc(C)cc1 (some centres not stated)	7.2	x	x	2.4	x	3.0
CCCCC(=O)NC(=S)Nc1ccccc1N1CCCCC1	6.4	0.9	27.9	-1.2	5.4	83.8*
Cn1c2ccccc2c(=O)n2c(=O)c3ccccc3cc12	x	-0.6	x	x	93.2*	x
CCn1cc(C(=O)O)c(=O)c2cc(F)c(N3CCN(S(=O)(=O)c4ccc(NC(C)=O)cc4)CC3)cc21	x	-3.8	-8.2	99.2*	-0.6	99.0*
CCOc1ccc(-c2nc(CN3CCCC(C(=O)N4CCOCC4)C3)c(C)o2)cc1 (configuration not stated)	0.8	-4.1	8.4	-1.6	0.1	0.9
Cc1ccc(/C([O-])=C(/C(=S)NCc2ccco2)[n+]2ccccc2)cc1	x	1.9	x	x	4.3	x
O=C(CC1C(=O)N(CCc2ccccc2)CC1Cc1ccccc1)Nc1ccccc1 (configuration not stated)	10.8	x	x	2.7	x	-1.7
CO/N=C(\C(=O)N[C@@H]1C(=O)N2C(C(=O)O)=C(COC(N)=O)CS[C@H]12)c1ccco1	x	3.9	6.8	x	-1.2	x
O=C(NC(=S)Nc1ccc2c(c1)OCO2)c1ccc(Cl)cc1	9.1	-7.5	17.0	5.0	-1.6	87.7*
CC(C)c1ccc2c(c1)CCC1C(C)(CN)CCCC21C (configuration not stated)	x	107.4*	5.0	-9.7	11.7	6.9
Nc1c(S(=O)(=O)c2ccccc2)c2nc3ccccc3nc2n1CCN1CCOCC1	-4.0	0.7	-20.7	0.2	-14.2	-2.7
O=C1C=C(NCCc2cc(Br)c(O)c(Br)c2)C(=O)c2ncccc21	x	x	108.1*	x	x	x
C=CCC(CC(=O)NC(CO)Cc1ccccc1)C(=O)NC(COC(=O)C(CC=C)Cc1ccc(F)cc1)Cc1ccccc1 (configuration not stated)	38.1*!	x	x	9.3	x	17.6
COCC(=O)Nc1ncc(S(=O)(=O)c2ccc([N+](=O)[O-])cc2)s1	-5.9	-5.0	-1.5	61.3	-3.1	55.6
SMILES	Mtb hypoxia rep	BJeLR viability	CCHFV vOTU inh	RN4220 kill	RecA intein inh	ugtP null kill
COc1ccc(C(=O)NC(=S)Nc2ccccc2N2CCCCC2)cc1[N+](=O)[O-]	9.5	-32.4	4.8	-0.2	12.5	94.2*
COCc1cc(Sc2cccc(Cl)c2Cl)nc(-c2ccccc2)n1	x	7.8	1.4	-11.0	-1.8	91.2*
O=C1NC(Cc2ccccc2)C(=O)N2C1C[C@]1(Br)c3ccccc3N(S(=O)(=O)c3ccc(F)cc3)C21 (some centres not stated)	-6.5	x	x	13.9	x	-6.3
CC1CN(C(C)CO)C(=O)c2cc(NC(=O)c3ccncc3)ccc2OC1CN(C)C(=O)NC1CCCCC1 (configuration not stated)	9.8	x	x	4.3	x	8.6
CCc1ccc(C(=O)NC(=S)Nc2ccc3c(c2)OCCO3)cc1	4.9	-3.5	4.4	15.9	2.6	37.2
Oc1c(C(c2ccccn2)N2CCCCC2)cc(Cl)c2cccnc12 (configuration not stated)	7.5	10.8	1.6	-2.3	10.4	7.2
Cc1ccccc1Oc1cc(-n2ncc(Cl)c(Cl)c2=O)ncn1	13.0	x	-0.1	57.9	x	92.0*
Cc1cc(CN2CCN(CCC#N)CC2)c(O)c(C2(C)CCCCC2)c1	x	1.6	7.2	16.4	x	84.3*
Cc1ccccc1CS(=O)(=O)c1nnc([C@H](CC(C)C)NC(=O)OC(C)(C)C)o1	-2.0	-1.7	15.4	6.8	52.3*	-2.8
COc1ccc(N2C(=O)/C(=C\c3ccco3)N=C2SCC(=O)NC(C)(C)C)cc1Cl	10.3	14.6	3.3	0.2	38.0*	-4.8
O=C(CSc1nnc(-c2ccccc2)o1)Nc1ccccc1F	x	45.6	-5.3	5.0	1.8	5.2
COc1ccc(N2C(=O)/C(=C/c3ccc(N(C)C)o3)C(=O)NC2=S)cc1	8.3	2.5	28.1	-2.0	-2.7	-4.9
CCC(C)C(NC(=O)C(=Cc1ccccc1)NC(=O)c1ccc(OC)cc1)C(=O)O (configuration not stated)	5.1	x	x	1.9	x	1.0
CC(=O)Nc1ccc(NC2=CC(=O)c3ccccc3C2=O)cc1	9.8	5.2	3.2	15.4	23.2	-2.8
CCOc1ccc(N2C(=O)NC(=O)C(=Cc3ccc(N4CCCCC4)o3)C2=O)cc1	40.0*	x	x	2.7	x	1.8
CCOc1ccc(N2C(=O)NC(=O)/C(=C\c3ccc(N4CCOCC4)cc3C)C2=O)cc1	-1.8	5.5	8.7	1.7	x	7.9
C#CCOCCOCCOCCNc1nc(N2CCN(C(=O)C(CCCCN)n3cc(CCCC)nn3)CC2)nc(N2CCN(C(=O)C(C(C)C)n3cc(CCO)nn3)CC2)n1 (configuration not stated)	7.7	x	x	8.8	x	-5.1
CCC(C)N(CC(=O)Nc1cccc(C)c1C)C(=O)CCl (configuration not stated)	20.2	35.7	x	1.0	43.2*	-8.0
